# Data taken from PubChem BioAssay.
# Records with an inconclusive call do not appear. Active and inactive are the calls of the source.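 Rule for the calls, unless noted: active = Her2 level under about 52% in both replicate screens, with viability over 70% of control (limit read from the data); inconclusive = Her2 under the limit in one screen only, or viability under 70%; inactive = Her2 level above the set limit.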
# Key:
# [1] = Her2 expression decrease, cell viability multiplex – SKBR3 breast tumor cells, AlphaScreen, ATP viability, primary screen (AID 461); conditions: SKBR3 Her2 protein level, 18-24 h, measured here: SKBR3 viability, ATP luminescence, at 10 µM;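 for Her2 level: lower value means less Her2 protein in the cells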;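 for viability: percent of carrier control wells set as 100% viability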
# [2] = biological target: Receptor tyrosine-protein kinase erbB-2 (Homo sapiens) (UniProt P04626); assay: as above; conditions: 18-24 h, at 10 µM, stronger effect = lower value
# [3] = reduced viability of SK-BR-3 breast cancer cells – cell-based, 24 h, human, pilot screen (AID 572;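 active = viability at or below 10% of carrier control in both of two separate runs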;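 note: compound exposure lasted between 18 and 24 h rather than exactly 24 h; 100% = carrier-treated control wells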); conditions: SK-BR-3 viability, CellTiter-Glo luminescence, at 10 µM, stronger effect = lower value
# [4] = HUVEC growth inhibition – cell-based, human, primary screen (AID 575;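 active = viability at or below 30% in both replicate assays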;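 note: 100% = median of untreated cell wells with 0.1% DMSO on each plate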); conditions: HUVEC proliferation, CellTiter-Glo luminescence, 72 h; at 10 µM; stronger effect = lower value
# [5] = H69AR cell proliferation blockers – human, duplicate replicates, primary screen (AID 580;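 active = viability at or under a set limit in both replicates, limit being median viability minus 3 SD, cut at about 48% in these data, passing the limit was not always enough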;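 note: 100% = mean luminescence of untreated wells and 0% = no signal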); conditions: H69AR lung tumor cells viability, ATP luminescence, 72 h; at 10 µM; stronger effect = lower value
# [6] = MRP1 drug-resistance reversers in H69AR cells – cell-based, doxorubicin co-treatment, pilot screen (AID 601;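 active = viability loss from added drug above about 55%, and viability with drug at most 40%, in both replicates, limit read from the data, passing the limit was not always enough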); conditions: CellTiter-Glo, 72 h, at 10 µM; for differential viability (reversal): stronger effect = higher value
# [7] = yeast transport mutant growth inhibition pilot in 384-well plates, post-Golgi transport modulator project (AID 636; in the data active = inhibition above about 31%); conditions: absorbance 615 nm, about 18 h, stronger effect = higher value
# [8] = growth suppression of yeast trafficking mutant, preliminary HTS, modulators of trafficking downstream of Golgi apparatus project, 1536-format plate, OD 615 nm (AID 637; in the data active = inhibition above about 30%); conditions: yeast transport mutant growth, absorbance 615 nm, 18 h; stronger effect = higher value
# [9] = S. cerevisiae growth inhibition in permissive medium (OD615), pilot counter-assay for S. cerevisiae lifespan shortening project, permissive growth control (AID 705;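 active = growth inhibition above 25% in both replicates, a cutoff set 3 SD above the mean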); conditions: OD615, 24 h, at 10 µM, stronger effect = higher value
# [10] = S. cerevisiae growth inhibition in restrictive medium, OD615, pilot screen, restrictive growth control, yeast lifespan reduction project (AID 706;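 active = growth inhibition above a set limit, 3 SD over mean compound inhibition, in both replicates, cut at about 43% in these data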;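 note: modified DeaD lifespan yeast strain shifted to restrictive glucose medium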); conditions: OD615, 48 h, at 10 µM, stronger effect = higher value
# [11] = doxorubicin toxicity protection in MRP-1 cells – H69AR cells, CellTiter-Glo, duplicate, MRP-1 activator project, pilot screen (AID 807;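 active = viability increase at or above a cutoff of the median across tested compounds plus 3 SD, cut at about 8.5% in these data, passing the limit was not always enough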;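 note: compound pretreatment 18-22 h then 72 h combined with doxorubicin; 0% = doxorubicin alone and 100% = vehicle without doxorubicin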); conditions: H69AR viability with doxorubicin, CellTiter-Glo luminescence; at 10 µM; stronger effect = higher value
# [12] = viability of HCT116 without oncogenic beta-catenin – human colon tumor cells, pilot screen (AID 823;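 active = cell viability at or below a set limit in both duplicate runs, the limit being the all-compound median minus 4 SD, cut at about 23% in these data, passing the limit was not always enough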;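 note: 0% = wells killed by 20 µM Hyamine and 100% = untreated DMSO cell wells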); conditions: HCT116 beta-catenin knockout viability, CellTiter-Glo, 60 h; at 10 µM; stronger effect = lower value
# [13] = viability of PTEN-null HCT116 cells – cell-based, HCT116 clonal line, CellTiter-Glo, pilot screen (AID 824;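 active = viability at or below 27.92% in each of two runs, the all-compound median minus 4 SD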;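 note: 0% = 20 µM Hyamine control and 100% = vehicle cell control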); conditions: HCT116 PTEN-deleted viability, 60 h, at 10 µM, stronger effect = lower value
# [14] = RAM pathway blockade in budding yeast – dse1pr::URA3 reporter, 5-FOA selection, pilot screen (AID 869;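 active = inhibition over a set limit, the all-compound mean plus 3 SD, in both replicate runs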;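 note: 0% = DMSO wells with no growth and 100% = 10 µM 1-NA-PP1 with full growth; RAM network block rescues cells from 5-FOA so hits raise OD615 growth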); conditions: S. cerevisiae dse1pr::URA3 5-FOA growth, OD615, 2 d; at 10 µM; stronger effect = higher value; strain carries analog-sensitive mutant Cbk1 kinase
# [15] = RAM signaling pathway blockade in yeast – S. cerevisiae, Pdr1DBD-CYC8 efflux-inhibited sensitized strain, primary screen (AID 1298;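 active = RAM network inhibition above 8.4% in each of two replicates, 3 SD over the compound average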;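 note: 0% = DMSO untreated cells without growth and 100% = 10 µM 1-NA-PP1 full growth; higher means more yeast growth rescued from 5-FOA killing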); conditions: S. cerevisiae cbk1-as DSE1-URA3 strain, 5-FOA growth OD615, 2 d; at 50 µM; stronger effect = higher value
# [16] = H69AR cells + 2 uM doxorubicin, measured here: viability with 2 uM doxorubicin, stronger effect = lower value
# [17] = H69AR cells, compound alone cytotoxicity
# Receptor tyrosine-protein kinase erbB-2 (Homo sapiens), sequence (P04626 whole entry, looked up): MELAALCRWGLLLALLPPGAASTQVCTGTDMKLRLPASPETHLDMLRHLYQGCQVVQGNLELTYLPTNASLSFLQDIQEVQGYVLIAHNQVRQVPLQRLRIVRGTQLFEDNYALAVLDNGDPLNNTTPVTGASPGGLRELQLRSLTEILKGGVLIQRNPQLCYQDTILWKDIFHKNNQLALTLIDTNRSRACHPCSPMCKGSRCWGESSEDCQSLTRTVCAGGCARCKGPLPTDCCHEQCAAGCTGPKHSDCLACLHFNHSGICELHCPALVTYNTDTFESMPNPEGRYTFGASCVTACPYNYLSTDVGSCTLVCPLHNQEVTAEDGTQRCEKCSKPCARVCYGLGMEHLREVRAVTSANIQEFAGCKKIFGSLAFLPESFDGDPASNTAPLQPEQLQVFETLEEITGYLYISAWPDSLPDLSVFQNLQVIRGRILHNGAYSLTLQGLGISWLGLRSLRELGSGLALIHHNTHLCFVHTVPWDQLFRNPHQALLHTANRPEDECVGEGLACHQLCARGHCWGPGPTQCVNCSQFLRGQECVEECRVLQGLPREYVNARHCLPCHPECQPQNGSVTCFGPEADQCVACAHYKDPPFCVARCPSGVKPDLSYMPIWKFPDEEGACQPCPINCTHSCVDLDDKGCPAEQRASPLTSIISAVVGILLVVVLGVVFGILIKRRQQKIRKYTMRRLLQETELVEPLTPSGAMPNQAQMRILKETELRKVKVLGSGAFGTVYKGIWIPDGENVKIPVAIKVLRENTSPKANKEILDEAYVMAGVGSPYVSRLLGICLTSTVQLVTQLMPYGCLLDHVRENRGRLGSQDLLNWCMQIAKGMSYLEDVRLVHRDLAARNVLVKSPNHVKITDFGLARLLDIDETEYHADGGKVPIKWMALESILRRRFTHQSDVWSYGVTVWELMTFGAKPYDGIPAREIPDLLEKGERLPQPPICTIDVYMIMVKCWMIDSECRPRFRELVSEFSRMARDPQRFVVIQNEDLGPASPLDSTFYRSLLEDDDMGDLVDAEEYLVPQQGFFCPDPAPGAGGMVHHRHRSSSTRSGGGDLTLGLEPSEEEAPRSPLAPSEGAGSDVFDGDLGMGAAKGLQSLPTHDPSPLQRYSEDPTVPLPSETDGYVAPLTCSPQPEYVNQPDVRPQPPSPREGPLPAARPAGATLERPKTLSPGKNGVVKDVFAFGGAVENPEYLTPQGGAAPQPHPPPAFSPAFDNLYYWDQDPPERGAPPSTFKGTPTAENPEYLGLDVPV
Structure (SMILES),viability [1] [%],Her2 level [2],viability [3],viability [4],viability [5],differential viability (reversal) ([6]; H69AR cells + 2 uM doxorubicin),"viability [6, 16] [%]","viability [6, 17] [%]",inhibition [7],inhibition [8],growth inhibition [9],growth inhibition [10],viability increase [11],viability [12],viability [13],inhibition [14],RAM network inhibition [15]
CCN(CC)S(=O)(=O)c1ccc2oc(C(=O)N3CCOCC3)c(C)c2c1,79.5,101% (inactive),79.5% (inactive),106% (inactive),96.5% (inactive),-0.525% (inactive),97,96.5,0.67% (inactive),-4.84% (inactive),-6.28% (inactive),-17.5% (inactive),0.12% (inactive),93.7% (inactive),98.8% (inactive),-0.09% (inactive),-0.22% (inactive)
CN(C)C(=O)N1CCN(C(=O)c2ccco2)CC1,116,114% (inactive),116% (inactive),94.6% (inactive),101% (inactive),6.83% (inactive),94.6,101,2.4% (inactive),-3.83% (inactive),1.14% (inactive),8.06% (inactive),-1.78% (inactive),102% (inactive),99.5% (inactive),2.13% (inactive),0.72% (inactive)
COc1ccc2[nH]c(C)c(CCN3C(=O)OC(C)(C)C3(C)O)c2c1 (stereo not drawn),100,108% (inactive),100% (inactive),102% (inactive),81.5% (inactive),-10.4% (inactive),91.9,81.5,-5.73% (inactive),-6.67% (inactive),4.92% (inactive),-5.26% (inactive),-1.56% (inactive),107% (inactive),96.4% (inactive),1.92% (inactive),2.87% (inactive)
CCOC(=O)N1CCC(NC(=O)Cn2c3c(c(-c4ccccc4Cl)cc2=O)CCC3)CC1,94.5,92.5% (inactive),94.5% (inactive),123% (inactive),89.7% (inactive),0.145% (inactive),89.6,89.7,-6.67% (inactive),-1.67% (inactive),-9.94% (inactive),-0.355% (inactive),-0.33% (inactive),88.8% (inactive),91.9% (inactive),2.06% (inactive),4.05% (inactive)
Cc1ccc(C)c(NC(=O)CSc2nnc(-c3ccccc3)o2)c1,89.5,104% (inactive),89.5% (inactive),111% (inactive),89.6% (inactive),9.51% (inactive),80.1,89.6,-6.4% (inactive),-4.5% (inactive),-4.45% (inactive),-0.695% (inactive),1.83% (inactive),95.9% (inactive),97.2% (inactive),0.49% (inactive),1.79% (inactive)
Cc1ccc(OCC(O)CN2C(=O)NC(C)(C)C2=O)cc1C (stereo not drawn),105,94.5% (inactive),105% (inactive),88% (inactive),102% (inactive),15.8% (inactive),86.4,102,-5.73% (inactive),5.08% (inactive),-11.3% (inactive),-19.3% (inactive),-0.62% (inactive),105% (inactive),94% (inactive),0.65% (inactive),4.18% (inactive)
COc1cc2c(cc1OC)C(C)N(C(=O)Cn1ncc3c1-c1ccccc1OC3)CC2 (stereo not drawn),90.5,104% (inactive),90.5% (inactive),111% (inactive),87.2% (inactive),0.365% (inactive),86.9,87.2,-2.31% (inactive),2.33% (inactive),-9.09% (inactive),-8.14% (inactive),-2.56% (inactive),89.5% (inactive),89.8% (inactive),0.41% (inactive),1.88% (inactive)
O=C(Cn1ncc2c1-c1ccccc1OC2)Nc1ccc(Cl)cn1,91.5,95% (inactive),91.5% (inactive),80.1% (inactive),99.3% (inactive),7.75% (inactive),91.5,99.3,-0.26% (inactive),-5.5% (inactive),1.63% (inactive),0.96% (inactive),-3.35% (inactive),95.9% (inactive),95.1% (inactive),4.09% (inactive),0.83% (inactive)
COC(=O)c1sc(NC(=O)COc2ccccc2OC)nc1C,99.5,90% (inactive),99.5% (inactive),99.8% (inactive),95.1% (inactive),11.6% (inactive),83.5,95.1,-6.22% (inactive),-4% (inactive),-1.71% (inactive),-0.995% (inactive),-1.51% (inactive),102% (inactive),101% (inactive),1.06% (inactive),9% (inactive)
